Results taken from the supplement of paper PMC8728848.
The full list was thinned out, with the strongest signals kept by preference.

What was measured:
Experiment in all cases: glycan array binding signal (z-score within array); higher = stronger binding
Conditions in all cases: glycan notation: IUPAC condensed, linker removed
[1] = molecular target: Fuc(a1-2)Gal(b1-3)GalNAc
Summary of the method: (§1)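 The binding signal is a Z-score computed within each array and averaged over linkers. Arrays of the same protein sequence at different concentrations or buffers were also averaged together. Data originate from 3228 arrays in the Consortium for Functional Glycomics database, kept only where the protein sequence was available.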

[2] = molecular target: Fuc(a1-2)Gal(b1-4)[Fuc(a1-3)]GlcNAc(b1-3)Gal(b1-4)[Fuc(a1-3)]GlcNAc
Summary of the method: as §1

[3] = molecular target: Fuc(a1-2)GlcNAc
Summary of the method: as §1

[4] = molecular target: Fuc(a1-3)[Gal3S(b1-4)]GlcNAc
Summary of the method: as §1

[5] = molecular target: Gal(b1-3)[Fuc(a1-4)]GlcNAc(b1-3)Gal(b1-4)[Fuc(a1-3)]GlcNAc
Summary of the method: as §1

[6] = molecular target: Gal(b1-4)GlcNAc(b1-3)Gal(b1-4)[Fuc(a1-3)]GlcNAc(b1-3)Gal(b1-4)[Fuc(a1-3)]GlcNAc
Summary of the method: as §1

[7] = molecular target: Gal3S(b1-4)Glc
Summary of the method: as §1

[8] = molecular target: Gal3S(b1-4)GlcNAc6S
Summary of the method: as §1

[9] = molecular target: Gal3S6S(b1-4)GlcNAc6S
Summary of the method: as §1

[10] = molecular target: GlcNAc(b1-2)Gal(b1-3)GalNAc
Summary of the method: as §1

[11] = molecular target: Kdn(a2-3)Gal(b1-4)GlcNAc
Summary of the method: as §1

[12] = molecular target: Man(a1-3)[Man(a1-6)]Man
Summary of the method: as §1

[13] = molecular target: Neu5Ac(a2-3)Gal(b1-3)GalNAc6S
Summary of the method: as §1

[14] = molecular target: Neu5Ac(a2-3)Gal(b1-4)GlcNAc(b1-3)Gal(b1-4)GlcNAc
Summary of the method: as §1

[15] = molecular target: Neu5Ac(a2-6)Gal(b1-4)GlcNAc(b1-2)Man(a1-3)[Neu5Ac(a2-6)Gal(b1-4)GlcNAc(b1-2)Man(a1-6)]Man(b1-4)GlcNAc(b1-4)GlcNAc
Summary of the method: as §1

[16] = molecular target: Neu5Ac(a2-6)Gal(b1-4)GlcNAc6S
Summary of the method: as §1

[17] = molecular target: Neu5Ac9Ac(a2-6)Gal(b1-4)GlcNAc
Summary of the method: as §1

[18] = molecular target: Fuc(a1-2)Gal(b1-3)GalNAc(b1-4)[Neu5Ac(a2-3)]Gal(b1-4)Glc
Summary of the method: as §1

[19] = molecular target: Fuc(a1-2)Gal(b1-4)GlcNAc(b1-3)Gal(b1-4)GlcNAc
Summary of the method: as §1

[20] = molecular target: Fuc(a1-2)Gal6S(b1-4)GlcNAc
Summary of the method: as §1

[21] = molecular target: Fuc(a1-3)[Gal(b1-4)]GlcNAc(b1-4)Gal(b1-4)[Fuc(a1-3)]GlcNAc(b1-4)Gal(b1-4)[Fuc(a1-3)]GlcNAc
Summary of the method: as §1

[22] = molecular target: Fuc(a1-3)[Gal(b1-4)]GlcNAc6S
Summary of the method: as §1

[23] = molecular target: Fuc(a1-3)[GalNAc(b1-4)]Gal(b1-4)GlcNAc
Summary of the method: as §1

[24] = molecular target: Gal(a1-3)Gal(b1-4)[Fuc(a1-3)]GalNAc
Summary of the method: as §1

[25] = molecular target: Gal6S(b1-4)Glc6S
Summary of the method: as §1

[26] = molecular target: Gal6S(b1-4)GlcNAc
Summary of the method: as §1

[27] = molecular target: Glc(b1-6)Glc
Summary of the method: as §1

[28] = molecular target: GlcNAc(a1-6)Gal(b1-4)GlcNAc
Summary of the method: as §1

[29] = molecular target: GlcNAc(b1-3)Gal(b1-4)GlcNAc(b1-3)Gal(b1-4)GlcNAc
Summary of the method: as §1

[30] = molecular target: GlcNAc(b1-3)[GlcNAc(b1-6)]GlcNAc
Summary of the method: as §1

[31] = molecular target: GlcNAc(b1-4)Gal(b1-4)GlcNAc
Summary of the method: as §1

[32] = molecular target: GlcNAc(b1-4)[GlcNAc(b1-6)]GalNAc
Summary of the method: as §1

[33] = molecular target: Man(a1-2)Man(a1-2)Man(a1-3)[Man(a1-2)Man(a1-6)[Man(a1-3)]Man(a1-6)]Man(b1-4)GlcNAc(b1-4)GlcNAc
Summary of the method: as §1

[34] = molecular target: Neu5Ac(a2-3)Gal(b1-3)GlcNAc
Summary of the method: as §1

[35] = molecular target: Neu5Ac(a2-3)Gal(b1-4)[Fuc(a1-3)]GlcNAc(b1-3)Gal(b1-4)GlcNAc
Summary of the method: as §1

[36] = molecular target: Neu5Ac(a2-8)Neu5Ac(a2-8)Neu5Ac(a2-3)[GalNAc(b1-4)]Gal(b1-4)Glc
Summary of the method: as §1

[37] = molecular target: Neu5Gc(a2-3)Gal(b1-4)GlcNAc
Summary of the method: as §1

| Binder | glycan array binding signal (z-score) [1] | glycan array binding signal (z-score) [2] | glycan array binding signal (z-score) [3] | glycan array binding signal (z-score) [4] | glycan array binding signal (z-score) [5] | glycan array binding signal (z-score) [6] | glycan array binding signal (z-score) [7] | glycan array binding signal (z-score) [8] | glycan array binding signal (z-score) [9] | glycan array binding signal (z-score) [10] | glycan array binding signal (z-score) [11] | glycan array binding signal (z-score) [12] | glycan array binding signal (z-score) [13] | glycan array binding signal (z-score) [14] | glycan array binding signal (z-score) [15] | glycan array binding signal (z-score) [16] | glycan array binding signal (z-score) [17] | glycan array binding signal (z-score) [18] | glycan array binding signal (z-score) [19] | glycan array binding signal (z-score) [20] | glycan array binding signal (z-score) [21] | glycan array binding signal (z-score) [22] | glycan array binding signal (z-score) [23] | glycan array binding signal (z-score) [24] | glycan array binding signal (z-score) [25] | glycan array binding signal (z-score) [26] | glycan array binding signal (z-score) [27] | glycan array binding signal (z-score) [28] | glycan array binding signal (z-score) [29] | glycan array binding signal (z-score) [30] | glycan array binding signal (z-score) [31] | glycan array binding signal (z-score) [32] | glycan array binding signal (z-score) [33] | glycan array binding signal (z-score) [34] | glycan array binding signal (z-score) [35] | glycan array binding signal (z-score) [36] | glycan array binding signal (z-score) [37] |
| --- | --- | --- | --- | --- | --- | --- | --- | --- | --- | --- | --- | --- | --- | --- | --- | --- | --- | --- | --- | --- | --- | --- | --- | --- | --- | --- | --- | --- | --- | --- | --- | --- | --- | --- | --- | --- | --- |
| MMR (Homo sapiens), P22897 (protein) MRLPLLLVFASVIPGAVLLLDTRQFLIYNEDHKRCVDAVSPSAVQTAACNQDAESQKFRWVSESQIMSVAFKLCLGVPSKTDWVAITLYACDSKSEFQKWECKNDTLLGIKGEDLFFNYGNRQEKNIMLYKGSGLWSRWKIYGTTDNLCSRGYEAMYTLLGNANGATCAFPFKFENKWYADCTSAGRSDGWLWCGTTTDYDTDKLFGYCPLKFEGSESLWNKDPLTSVSYQINSKSALTWHQARKSCQQQNAELLSITEIHEQTYLTGLTSSLTSGLWIGLNSLSFNSGWQWSDRSPFRYLNWLPGSPSAEPGKSCVSLNPGKNAKWENLECVQKLGYICKKGNTTLNSFVIPSESDVPTHCPSQWWPYAGHCYKIHRDEKKIQRDALTTCRKEGGDLTSIHTIEELDFIISQLGYEPNDELWIGLNDIKIQMYFEWSDGTPVTFTKWLRGEPSHENNRQEDCVVMKGKDGYWADRGCEWPLGYICKMKSRSQGPEIVEVEKGCRKGWKKHHFYCYMIGHTLSTFAEANQTCNNENAYLTTIEDRYEQAFLTSFVGLRPEKYFWTGLSDIQTKGTFQWTIEEEVRFTHWNSDMPGRKPGCVAMRTGIAGGLWDVLKCDEKAKFVCKHWAEGVTHPPKPTTTPEPKCPEDWGASSRTSLCFKLYAKGKHEKKTWFESRDFCRALGGDLASINNKEEQQTIWRLITASGSYHKLFWLGLTYGSPSEGFTWSDGSPVSYENWAYGEPNNYQNVEYCGELKGDPTMSWNDINCEHLNNWICQIQKGQTPKPEPTPAPQDNPPVTEDGWVIYKDYQYYFSKEKETMDNARAFCKRNFGDLVSIQSESEKKFLWKYVNRNDAQSAYFIGLLISLDKKFAWMDGSKVDYVSWATGEPNFANEDENCVTMYSNSGFWNDINCGYPNAFICQRHNSSINATTVMPTMPSVPSGCKEGWNFYSNKCFKIFGFMEEERKNWQEARKACIGFGGNLVSIQNEKEQAFLTYHMKDSTFSAWTGLNDVNSEHTFLWTDGRGVHYTNWGKGYPGGRRSSLSYEDADCVVIIGGASNEAGKWMDDTCDSKRGYICQTRSDPSLTNPPATIQTDGFVKYGKSSYSLMRQKFQWHEAETYCKLHNSLIASILDPYSNAFAWLQMETSNERVWIALNSNLTDNQYTWTDKWRVRYTNWAADEPKLKSACVYLDLDGYWKTAHCNESFYFLCKRSDEIPATEPPQLPGRCPESDHTAWIPFHGHCYYIESSYTRNWGQASLECLRMGSSLVSIESAAESSFLSYRVEPLKSKTNFWIGLFRNVEGTWLWINNSPVSFVNWNTGDPSGERNDCVALHASSGFWSNIHCSSYKGYICKRPKIIDAKPTHELLTTKADTRKMDPSKPSSNVAGVVIIVILLILTGAGLAAYFFYKKRRVHLPQEGAFENTLYFNSQSSPGTSDMKDLVGNIEQNEHSVI | -0.435 | -0.234 | -0.407 | 2.96 | -0.37 | 0.283 | 3.67 | 3.5 | 3.58 | -0.453 | 0.013 | 3.57 | -0.344 | -0.439 | -0.418 | -0.155 | -0.397 |  |  |  |  |  |  |  |  |  |  |  |  |  |  |  |  |  |  |  |  |
| KCR (Mus musculus), P70194 (protein) MKEAELNRDMARYCTDNQCVSLQPQGLGPKSAALMAPRTLRHVQVILALMVVTVIFSLLALFVVASQPWRPEWNKEPPSLLLRGSNNSGHDNHSQFVRETEMQVAIQRLRDYEENSSSCHKEVQILKYQMDNVSSLVQLLGSHLEDVNADILQTKDVLKESGALALETQALRSSLEVASADIHSLRGDLEKANAMTSQTRGLLKSSTENTSAELHVLGRGLEEAQSEIQALRGSLQSANDLSSQTQGFLQHSMDNISAQIQTVRDGMERAGEKMNSLKKELETLTAQTQKANGHLEQTDAQIQGLKAELKSTSSLNSRIEVVNGQMKDASRELQTLRRDLSDVSALKSNVQMLQSNLQRAKTEMQTLKADLQATKALTAKIQGEQNRLGALQEAVAAQKQEQKTQNQVLQLIAQNWKYFNGNFYYFSRDKKPWREAEKFCTSQGAHLASVTSQEEQAFLVQTTSSGDHWIGLTDQGTEGIWRWVDGTPFNNAQSKGFWGKNQPDNWRHRNGEREDCVHVRQQWNDMACGSSYPWVCKKSTGWSAARVG | -0.72 |  |  |  |  |  |  | 0.95 |  |  | -0.623 |  |  |  |  |  |  | -0.426 | -0.635 | 0.367 | 4.39 | 3.94 | 3.06 | 0.117 | 2.48 | 0.769 | -0.566 | 2.47 | -0.465 | -0.721 | -0.82 | -0.917 | -0.336 | -0.592 | 0.119 | 0.254 | -0.288 |
